Records with an inconclusive call do not appear. Calls of active or inactive are those of the source. How the source made its calls, unless noted: active means hit-call score of the fitted dose curve at least 0.9, where 1 is the maximum; inactive means score below 0.9.
Tests used:
[1] = ATG_TAL_CIS: Attagene CIS-FACTORIAL HepG2 Assay for human TAL Basal Promoter (AID 2282966); conditions: HepG2 Attagene cis-factorial TAL promoter reporter; actives raise or lower the signal;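 further: background control endpoint measuring basal TAL promoter reporter mRNA not a specific factor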
Summary of the method: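 Readout: reporter mRNA, fluorescence by CE. System: HepG2, transient multi-reporter transfection, endogenous TF activity. Exposure: 24 h. Analysis: bidirectional, DMSO-normalized; background control.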

[2] = ATG_TGFb_CIS: Attagene CIS-FACTORIAL HepG2 Assay for human Transforming Growth Factor (TGF) (AID 2282967); conditions: HepG2 Attagene CIS TGFb reporter, mRNA transcription; actives raise or lower the signal
Summary of the method: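 HepG2 cells transiently transfected with cis-promoter-driven multiplexed reporter units; 24 h compound exposure. Reporter mRNA measured by RT-PCR, 6-FAM labeling, HpaI digestion and capillary electrophoresis; bidirectional fit versus DMSO baseline.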

[3] = ATG_VDRE_CIS: Attagene CIS-FACTORIAL HepG2 Assay for human Vitamin D Receptor Element (VDRE) (AID 2282968); conditions: HepG2 VDRE cis-reporter transcription, actives raise or lower the signal
Summary of the method: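 RT-PCR/CE readout of reporter mRNA; HepG2, transient transfection, 24 h dosing; DMSO baseline; bidirectional analysis.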

[4] = biological target: Steroid hormone receptor ERR1 (Homo sapiens) (UniProt P11474); experiment: ATG_ERRa_TRANS: Attagene TRANS-FACTORIAL HepG2 Assay for human Estrogen-Related Receptor alpha (ERRa) (AID 2282971; active means hit-call score of the fitted dose curve at least 0.9, where 1 is the maximum); conditions: HepG2 Attagene TRANS reporter, ERRa transactivation
Chain of Steroid hormone receptor ERR1 (Homo sapiens) (P11474 whole entry, looked up, the tested form may be a part): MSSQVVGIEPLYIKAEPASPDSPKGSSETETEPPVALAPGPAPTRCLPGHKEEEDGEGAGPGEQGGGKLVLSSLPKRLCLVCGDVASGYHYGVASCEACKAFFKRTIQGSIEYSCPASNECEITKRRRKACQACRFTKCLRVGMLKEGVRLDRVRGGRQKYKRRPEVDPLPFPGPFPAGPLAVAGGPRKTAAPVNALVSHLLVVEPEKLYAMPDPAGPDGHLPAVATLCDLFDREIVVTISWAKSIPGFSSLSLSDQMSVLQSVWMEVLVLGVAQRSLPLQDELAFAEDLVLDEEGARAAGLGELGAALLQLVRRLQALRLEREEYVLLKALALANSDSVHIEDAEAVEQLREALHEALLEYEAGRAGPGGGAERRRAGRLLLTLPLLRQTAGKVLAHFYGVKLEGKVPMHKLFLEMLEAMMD
Summary of the method: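 HepG2 cells were transiently transfected with multiple GAL4-UAS reporter units, then dosed with compound for 24 h. Total RNA was reverse-transcribed, reporter cDNA PCR-amplified and fluorescently labelled, and fragments resolved by capillary electrophoresis; induction was compared with DMSO.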

[5] = biological target: X-box-binding protein 1 (Homo sapiens) (UniProt P17861); experiment: ATG_Xbp1_CIS: Attagene CIS-FACTORIAL HepG2 Assay for human X-box Binding Protein 1 (XBP1) (AID 2282972); conditions: HepG2 XBP1 cis-element reporter, Attagene multiplex; actives raise or lower the signal
Chain of X-box-binding protein 1 (Homo sapiens) (P17861 whole entry, looked up): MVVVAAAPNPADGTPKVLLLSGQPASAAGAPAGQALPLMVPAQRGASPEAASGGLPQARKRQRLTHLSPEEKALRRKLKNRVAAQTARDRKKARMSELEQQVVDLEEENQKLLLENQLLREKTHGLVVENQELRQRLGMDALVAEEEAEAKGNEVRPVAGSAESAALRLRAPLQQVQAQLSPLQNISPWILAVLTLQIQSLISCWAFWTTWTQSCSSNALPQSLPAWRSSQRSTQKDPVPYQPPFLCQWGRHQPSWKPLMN
Summary of the method: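 After a 24-hour chemical exposure of HepG2 cells carrying cis-regulated reporters, reporter mRNA levels are assessed. Quantification uses RT-PCR, 6-FAM labelling and capillary electrophoresis. Gain- or loss-of-signal is fitted against DMSO.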

[6] = ATG_M_19_TRANS: Attagene TRANS-FACTORIAL HepG2 Assay for M19 Transcription Factor (Internal Marker) (AID 2282974; active means hit-call score of the fitted dose curve at least 0.9, where 1 is the maximum); conditions: HepG2 Attagene TRANS-FACTORIAL M19 internal marker reporter
Summary of the method: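 Gain-of-signal in reporter mRNA, relative to DMSO, was scored from capillary electrophoresis fluorescence. HepG2 cells carried transiently transfected multiple reporter transcription units and were incubated with test chemicals for 24 h.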

[7] = biological target: Glucocorticoid receptor (Homo sapiens) (UniProt P04150); experiment: ATG_GR_TRANS: Attagene TRANS-FACTORIAL HepG2 Assay for human Glucocorticoid Receptor (GR) (AID 2282978; active means hit-call score of the fitted dose curve at least 0.9, where 1 is the maximum;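 further: activators score as hits since higher reporter transcript over DMSO is fitted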); conditions: HepG2 Attagene TRANS GR reporter, mRNA transcription
Summary of the method: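 HepG2 transient transfection, multiple reporter units, GAL4-UAS under NR-GAL4 chimera control. 24 h treatment. Reporter mRNA by RT-PCR/CE fluorescence, DMSO as negative control.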

[8] = biological target: Bile acid receptor (Homo sapiens) (UniProt Q96RI1); experiment: ATG_FXR_TRANS: Attagene TRANS-FACTORIAL HepG2 Assay for Farnesoid X Receptor (FXR) (AID 2282979; active means hit-call score of the fitted dose curve at least 0.9, where 1 is the maximum;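 further: hits raise reporter mRNA above DMSO so AC50 marks FXR activation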); conditions: HepG2 Attagene TRANS FXR-GAL4 reporter transcription
Chain of Bile acid receptor (Homo sapiens) (Q96RI1 whole entry, looked up, the tested form may be a part): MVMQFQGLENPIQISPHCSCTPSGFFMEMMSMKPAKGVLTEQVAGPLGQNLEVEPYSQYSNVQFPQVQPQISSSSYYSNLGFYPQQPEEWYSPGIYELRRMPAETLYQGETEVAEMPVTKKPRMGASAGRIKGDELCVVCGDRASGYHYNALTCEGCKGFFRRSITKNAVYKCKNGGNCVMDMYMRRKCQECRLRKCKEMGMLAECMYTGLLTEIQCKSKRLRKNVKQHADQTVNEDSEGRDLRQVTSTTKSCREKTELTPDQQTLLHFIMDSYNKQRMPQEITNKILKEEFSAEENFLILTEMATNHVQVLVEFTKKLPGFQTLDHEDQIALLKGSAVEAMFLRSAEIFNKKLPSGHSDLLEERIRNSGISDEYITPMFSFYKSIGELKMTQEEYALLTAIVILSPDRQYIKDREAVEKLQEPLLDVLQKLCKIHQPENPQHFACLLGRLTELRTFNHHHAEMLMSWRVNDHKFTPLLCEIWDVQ
Summary of the method: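 Chimeric FXR-GAL4 activity in transiently transfected human HepG2 liver cells is scored as induction of reporter mRNA after 24 h of dosing. Detection uses RT-PCR with fluorescent labelling and capillary electrophoresis, with DMSO serving as baseline.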

[9] = biological target: Nuclear receptor subfamily 4 group A member 2 (Homo sapiens) (UniProt P43354); experiment: ATG_NURR1_TRANS: Attagene TRANS-FACTORIAL HepG2 Assay for human Nuclear Receptor Related Protein 1 (NURR1) (AID 2282985; active means hit-call score of the fitted dose curve at least 0.9, where 1 is the maximum); conditions: HepG2 Attagene TRANS reporter, mRNA readout
Chain of Nuclear receptor subfamily 4 group A member 2 (Homo sapiens) (P43354 whole entry, looked up): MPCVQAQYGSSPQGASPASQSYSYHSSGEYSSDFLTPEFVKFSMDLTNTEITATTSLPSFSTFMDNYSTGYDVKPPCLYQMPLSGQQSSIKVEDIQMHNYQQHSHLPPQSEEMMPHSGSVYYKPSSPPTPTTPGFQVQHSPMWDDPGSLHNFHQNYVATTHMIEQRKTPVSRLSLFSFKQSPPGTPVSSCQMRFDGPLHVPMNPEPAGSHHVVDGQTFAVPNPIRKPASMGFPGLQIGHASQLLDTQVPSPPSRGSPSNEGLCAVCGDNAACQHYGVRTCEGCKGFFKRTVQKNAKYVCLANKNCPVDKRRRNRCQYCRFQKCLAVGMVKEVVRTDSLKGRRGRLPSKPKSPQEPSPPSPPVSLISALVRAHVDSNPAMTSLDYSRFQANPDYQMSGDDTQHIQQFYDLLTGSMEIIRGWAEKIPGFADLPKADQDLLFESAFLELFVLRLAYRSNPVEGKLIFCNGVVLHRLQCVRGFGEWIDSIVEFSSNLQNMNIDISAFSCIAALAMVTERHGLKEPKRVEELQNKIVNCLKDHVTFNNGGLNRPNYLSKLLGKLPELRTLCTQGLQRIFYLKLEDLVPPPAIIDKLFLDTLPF
Summary of the method: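 After 24 h chemical dosing, total RNA from transiently transfected HepG2 cells was reverse-transcribed and reporter cDNA PCR-amplified, FAM-labelled and analysed by capillary electrophoresis. Activity fitted in positive direction, DMSO as negative control.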

[10] = biological target: Transcriptional activator Myb (Homo sapiens) (UniProt P10242); experiment: ATG_Myb_CIS: Attagene CIS-FACTORIAL HepG2 Assay for human Myeloblastosis (Myb) Proto-Oncogene Transcription Factor (AID 2282986); conditions: HepG2 Attagene CIS-FACTORIAL Myb reporter transcription; actives raise or lower the signal
Chain of Transcriptional activator Myb (Homo sapiens) (P10242 whole entry, looked up): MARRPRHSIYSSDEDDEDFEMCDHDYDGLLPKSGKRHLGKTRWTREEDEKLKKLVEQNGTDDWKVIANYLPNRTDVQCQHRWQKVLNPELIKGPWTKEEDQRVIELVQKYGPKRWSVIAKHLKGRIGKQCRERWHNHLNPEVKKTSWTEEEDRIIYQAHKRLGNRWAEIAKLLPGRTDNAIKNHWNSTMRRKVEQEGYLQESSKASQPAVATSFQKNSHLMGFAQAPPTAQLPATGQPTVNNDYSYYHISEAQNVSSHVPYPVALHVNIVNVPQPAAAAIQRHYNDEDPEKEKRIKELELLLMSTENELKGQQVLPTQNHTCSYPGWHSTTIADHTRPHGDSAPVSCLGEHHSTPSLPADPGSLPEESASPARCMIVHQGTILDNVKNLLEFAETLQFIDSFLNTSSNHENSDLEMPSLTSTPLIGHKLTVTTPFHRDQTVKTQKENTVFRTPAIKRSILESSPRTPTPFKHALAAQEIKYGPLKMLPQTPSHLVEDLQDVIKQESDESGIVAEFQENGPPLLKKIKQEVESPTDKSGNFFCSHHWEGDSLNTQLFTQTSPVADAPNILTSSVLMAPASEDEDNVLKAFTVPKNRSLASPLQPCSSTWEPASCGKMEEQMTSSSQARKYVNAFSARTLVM
Summary of the method: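 Multiplexed cis-reporter system in HepG2: transient transfection, 24 h treatment, mRNA readout by RT-PCR and capillary electrophoresis. Both increases and decreases are scored versus DMSO negative control.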

[11] = biological target: Nuclear respiratory factor 1 (Homo sapiens) (UniProt Q16656); experiment: ATG_NRF1_CIS: Attagene CIS-FACTORIAL HepG2 Assay for human Nuclear Respiratory Factor 1 (NRF1) Orphan Gene (AID 2282987); conditions: HepG2 NRF1 cis-element reporter, Attagene multiplex; actives raise or lower the signal
Chain of Nuclear respiratory factor 1 (Homo sapiens) (Q16656 whole entry, looked up): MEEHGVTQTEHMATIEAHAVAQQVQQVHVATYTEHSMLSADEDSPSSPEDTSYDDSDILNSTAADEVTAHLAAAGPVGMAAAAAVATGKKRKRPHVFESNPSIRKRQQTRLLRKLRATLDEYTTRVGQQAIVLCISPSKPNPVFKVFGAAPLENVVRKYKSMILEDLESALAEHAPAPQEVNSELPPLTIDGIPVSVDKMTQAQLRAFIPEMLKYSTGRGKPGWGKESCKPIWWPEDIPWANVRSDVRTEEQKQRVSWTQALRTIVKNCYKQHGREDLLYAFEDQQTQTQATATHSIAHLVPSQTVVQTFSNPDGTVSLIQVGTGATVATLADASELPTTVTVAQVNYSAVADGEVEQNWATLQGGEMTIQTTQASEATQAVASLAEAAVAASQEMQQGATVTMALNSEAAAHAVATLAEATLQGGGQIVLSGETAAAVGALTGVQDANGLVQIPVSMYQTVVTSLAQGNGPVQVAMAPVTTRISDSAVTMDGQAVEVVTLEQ
Summary of the method: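 Endogenous factor activity was captured via cis-element-driven reporter transcripts in HepG2 cells. Following 24 h chemical treatment, transcripts were quantified by RT-PCR and capillary electrophoresis.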

[12] = ATG_NFI_CIS: Attagene CIS-FACTORIAL HepG2 Assay for human Nuclear Factor I (NFI) (AID 2282989); conditions: HepG2 cis-regulatory reporter, NFI response element transcription; actives raise or lower the signal
Summary of the method: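 HepG2 cells transiently transfected with cis-element-driven multiplexed reporter transcription units, dosed for 24 h. Reporter mRNA quantified by RT-PCR, fluorescent labelling, HpaI digestion and capillary electrophoresis; bidirectional fit versus DMSO baseline.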

[13] = ATG_GAL4_TRANS: Attagene TRANS-FACTORIAL HepG2 Assay for GAL4 (Internal Marker) (AID 2282976; active means hit-call score of the fitted dose curve at least 0.9, where 1 is the maximum); conditions: HepG2 Attagene TRANS GAL4 internal marker reporter
Summary of the method: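 Fluorescence from capillary electrophoresis of labelled RT-PCR products quantifies reporter mRNA induction after 24 h dosing of HepG2 cells carrying transfected GAL4-UAS reporter transcription units. Vehicle DMSO serves as baseline.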

[14] = biological target: Estrogen-related receptor gamma (Homo sapiens) (UniProt P62508); experiment: ATG_ERRg_TRANS: Attagene TRANS-FACTORIAL HepG2 Assay for human Estrogen-Related Receptor gamma (ERRg) (AID 2282977; active means hit-call score of the fitted dose curve at least 0.9, where 1 is the maximum;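 further: hits increase reporter signal over DMSO so potencies reflect activators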); conditions: HepG2 Attagene TRANS reporter, ERRg transactivation
Chain of Estrogen-related receptor gamma (Homo sapiens) (P62508 whole entry, looked up, the tested form may be a part): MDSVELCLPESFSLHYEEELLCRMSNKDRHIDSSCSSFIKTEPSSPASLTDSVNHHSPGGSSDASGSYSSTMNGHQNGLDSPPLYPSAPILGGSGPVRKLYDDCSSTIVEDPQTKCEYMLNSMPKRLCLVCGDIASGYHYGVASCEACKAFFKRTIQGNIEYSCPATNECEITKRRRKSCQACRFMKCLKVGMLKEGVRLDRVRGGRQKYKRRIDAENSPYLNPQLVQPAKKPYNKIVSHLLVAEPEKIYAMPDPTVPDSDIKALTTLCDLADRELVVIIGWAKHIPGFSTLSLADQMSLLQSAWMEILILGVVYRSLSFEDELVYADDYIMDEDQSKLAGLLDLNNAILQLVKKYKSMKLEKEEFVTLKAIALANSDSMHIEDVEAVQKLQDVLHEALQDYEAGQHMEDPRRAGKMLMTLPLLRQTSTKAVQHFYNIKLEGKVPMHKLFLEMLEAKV
Summary of the method: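 HepG2 cells transiently transfected with multiplexed GAL4-UAS reporter units driven by chimeric NR-Gal4 proteins; 24 h exposure. Reporter mRNA quantified by RT-PCR, fluorescent labelling, HpaI digestion and capillary electrophoresis; gain of signal vs DMSO.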

[15] = biological target: Oxysterols receptor LXR-alpha (Homo sapiens) (UniProt Q13133); experiment: ATG_LXRa_TRANS: Attagene TRANS-FACTORIAL HepG2 Assay for human Liver X Receptor alpha (LXRa) (AID 2282980; active means hit-call score of the fitted dose curve at least 0.9, where 1 is the maximum); conditions: HepG2 Attagene TRANS reporter, LXRa transactivation
Chain of Oxysterols receptor LXR-alpha (Homo sapiens) (Q13133 whole entry, looked up): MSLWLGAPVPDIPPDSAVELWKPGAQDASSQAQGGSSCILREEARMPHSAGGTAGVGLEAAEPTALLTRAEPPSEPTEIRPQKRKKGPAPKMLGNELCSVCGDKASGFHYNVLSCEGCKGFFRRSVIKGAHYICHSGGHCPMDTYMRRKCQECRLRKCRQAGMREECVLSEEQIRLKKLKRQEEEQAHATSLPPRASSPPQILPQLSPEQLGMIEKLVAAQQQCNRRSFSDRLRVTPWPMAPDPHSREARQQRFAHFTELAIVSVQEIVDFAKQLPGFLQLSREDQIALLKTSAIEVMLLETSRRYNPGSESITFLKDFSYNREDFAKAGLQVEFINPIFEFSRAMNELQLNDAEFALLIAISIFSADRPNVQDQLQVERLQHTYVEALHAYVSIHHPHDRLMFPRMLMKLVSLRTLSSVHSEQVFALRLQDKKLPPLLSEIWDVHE
Summary of the method: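 Transient HepG2 transfectants, 24 h dosing, RT-PCR/CE mRNA reporter quantitation; gain-of-signal vs DMSO.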

[16] = ATG_M_06_TRANS: Attagene TRANS-FACTORIAL HepG2 Assay for M06 Transcription Factor (Internal Marker) (AID 2282983; active means hit-call score of the fitted dose curve at least 0.9, where 1 is the maximum); conditions: HepG2 Attagene TRANS M06 internal marker reporter
Summary of the method: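 Measured by capillary electrophoresis of fluorescently labelled RT-PCR products, this endpoint reflects reporter mRNA in HepG2 cells harbouring exogenous NR-GAL4 reporter constructs after 24 h exposure, with DMSO as baseline.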

[17] = ATG_M_32_TRANS: Attagene TRANS-FACTORIAL HepG2 Assay for M32 Transcription Factor (Internal Marker) (AID 2282984; active means hit-call score of the fitted dose curve at least 0.9, where 1 is the maximum;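 further: transcript level of a background control reporter unit measured by RT-PCR and capillary electrophoresis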); conditions: HepG2 Attagene TRANS M32 internal marker reporter
Summary of the method: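 Human hepatoma HepG2, transient MRTU transfection, 24 h treatment. RNA → RT-PCR → fluorescent primer extension → HpaI digest (2 h, 37 C) → CE. Positive-direction fit vs DMSO.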

[18] = biological target: Oxysterols receptor LXR-beta (Homo sapiens) (UniProt P55055); experiment: ATG_LXRb_TRANS: Attagene TRANS-FACTORIAL HepG2 Assay for human Liver X Receptor beta (LXRb) (AID 2282981; active means hit-call score of the fitted dose curve at least 0.9, where 1 is the maximum); conditions: HepG2 Attagene TRANS GAL4-LXRb reporter, mRNA
Chain of Oxysterols receptor LXR-beta (Homo sapiens) (P55055 whole entry, looked up, the tested form may be a part): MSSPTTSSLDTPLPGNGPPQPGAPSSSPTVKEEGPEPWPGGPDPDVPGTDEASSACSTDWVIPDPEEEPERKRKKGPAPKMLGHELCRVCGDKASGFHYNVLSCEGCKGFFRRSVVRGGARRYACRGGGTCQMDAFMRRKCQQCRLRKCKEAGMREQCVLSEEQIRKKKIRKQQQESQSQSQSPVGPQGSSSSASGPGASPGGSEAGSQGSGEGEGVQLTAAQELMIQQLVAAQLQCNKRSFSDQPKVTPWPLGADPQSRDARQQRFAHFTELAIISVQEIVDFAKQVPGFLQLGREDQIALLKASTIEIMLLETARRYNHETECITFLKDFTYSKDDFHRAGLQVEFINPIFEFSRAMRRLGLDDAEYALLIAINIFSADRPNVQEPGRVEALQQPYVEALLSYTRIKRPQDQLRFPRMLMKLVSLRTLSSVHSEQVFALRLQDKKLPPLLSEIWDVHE
Summary of the method: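 In this TRANS format, exogenous chimeric NR-Gal4 protein activity, not endogenous factors, drives reporter expression in transfected human HepG2 cells. Exposure lasted 24 h; reporter mRNA was read by fluorescent capillary electrophoresis.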

[19] = biological target: Hepatocyte nuclear factor 4-alpha (Homo sapiens) (UniProt P41235); experiment: ATG_HNF4a_TRANS: Attagene TRANS-FACTORIAL HepG2 Assay for human Hepatocyte Nuclear Factor 4 alpha (HNF4a) (AID 2282982; active means hit-call score of the fitted dose curve at least 0.9, where 1 is the maximum); conditions: HepG2 HNF4a transactivation reporter, mRNA readout
Chain of Hepatocyte nuclear factor 4-alpha (Homo sapiens) (P41235 whole entry, looked up, the tested form may be a part): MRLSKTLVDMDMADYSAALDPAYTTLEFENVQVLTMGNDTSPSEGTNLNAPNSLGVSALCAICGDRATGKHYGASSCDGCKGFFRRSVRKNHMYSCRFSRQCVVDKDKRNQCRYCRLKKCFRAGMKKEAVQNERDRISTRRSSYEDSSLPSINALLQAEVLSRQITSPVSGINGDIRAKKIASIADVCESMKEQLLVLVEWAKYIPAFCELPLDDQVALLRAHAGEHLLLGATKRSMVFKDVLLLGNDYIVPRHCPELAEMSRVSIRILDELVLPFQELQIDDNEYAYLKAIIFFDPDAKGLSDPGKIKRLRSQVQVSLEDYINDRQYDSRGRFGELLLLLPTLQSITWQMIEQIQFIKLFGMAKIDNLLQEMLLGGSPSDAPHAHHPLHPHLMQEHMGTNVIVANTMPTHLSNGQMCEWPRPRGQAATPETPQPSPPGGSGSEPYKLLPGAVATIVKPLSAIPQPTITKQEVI
Summary of the method: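 Cells used were human HepG2, transiently carrying GAL4-UAS reporter units read out against exogenous NR-GAL4 chimeras. Reporter transcript levels after 24 h dosing were quantified by fluorescent RT-PCR and capillary electrophoresis.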

Measured: outcome

Clc1cc(Cl)c(-c2c(Cl)c(Cl)cc(Cl)c2Cl)cc1Cl
not listed: [13] | [14] | [15] | [16] | [17] | [18] | [19]
inactive: all other assays above

CCCCCC(C)=O
not listed: [4] | [8] | [9] | [18] | [19]
inactive: all other assays above

CC1=NN(c2ccc(S(=O)(=O)O)cc2)C(=O)C1
not listed: [4] | [8] | [9] | [14] | [16] | [17] | [19]
inactive: all other assays above

CCCCOC(=O)CCCCCCCC(=O)OCCCC
not listed: [6] | [7] | [17] | [19]
inactive: all other assays above

COc1cc(CCC(C)=O)ccc1O
not listed: [4] | [15] | [16] | [19]
inactive: all other assays above

Cc1occc(=O)c1OC(=O)C(C)C
not listed: [7] | [8] | [13] | [14] | [16] | [18]
inactive: all other assays above

C#CC(C)N(C)C(=O)Nc1ccc(Cl)cc1 (centres undefined)
not listed: [6] | [7] | [8] | [13] | [14] | [17]
inactive: all other assays above

CCCCCCCC(=O)OCCCCCC
not listed: [7] | [8] | [13] | [14] | [18]
inactive: all other assays above

CCCCCCCCCCCCCC(=O)OCC(O)CO (centres undefined)
not listed: [6] | [9] | [10] | [14] | [15]
inactive: all other assays above

Cc1ccc(C)o1
not listed: [4] | [7] | [16] | [17] | [18] | [19]
inactive: all other assays above

C=C(C)CNCC
not listed: [6] | [8] | [14] | [15] | [18]
inactive: all other assays above

COc1ccc(OC)c(N=Nc2c(O)ccc3ccccc23)c1
not listed: [6] | [7] | [10] | [13] | [15] | [17]
inactive: all other assays above

ON=C1CCCCC1
inactive: [1] | [2] | [3] | [4] | [5] | [15] | [18] | [16] | [11] | [12]

COc1ccc(CCN2CCC(Nc3nc4ccccc4n3Cc3ccc(F)cc3)CC2)cc1
not listed: [6] | [7] | [15] | [18] | [19]
inactive: all other assays above

O=C(O)CCCCCCCCCCCC(=O)O
inactive: [1] | [2] | [3] | [4] | [6] | [15] | [11] | [12]

CCc1ccc(O)cc1
not listed: [4] | [8] | [12] | [15] | [18]
inactive: all other assays above

CN(C)CCOC(C)(c1ccccc1)c1ccccn1 (centres undefined)
not listed: [4] | [7] | [9] | [10] | [17] | [19]
inactive: all other assays above

CC(=O)NCCO
not listed: [4] | [8] | [9] | [14] | [16] | [18]
inactive: all other assays above

CCOC(=O)CC(C)O (centres undefined)
not listed: [4] | [9] | [10] | [14] | [16] | [18]
inactive: all other assays above

COCCOCCOCCO
not listed: [8] | [12] | [13] | [14] | [15] | [16] | [17]
inactive: all other assays above
